In paper PMC7862700, “An all-to-all approach to the identification of sequence-specific readers for epigenetic DNA modifications on cytosine”:

What was measured:
Assay in all cases: DAPPL (digital affinity profiling via proximity ligation, sequencing); 10 mM Tris-HCl pH 7.5, 50 mM NaCl, 1 mM DTT, 4% glycerol, room temperature, 30 min; GST-TFs on glutathione beads, 16-mer random dsDNA library, 0.1% formaldehyde crosslink after washing; high values mean tight binding
FLI1 = target: T1, FLI1 (Homo sapiens, UniProt Q01543 1-452); conditions: protein: recombinant; tags: N-terminal GST; dsDNA, one strand shown
T1 sequence: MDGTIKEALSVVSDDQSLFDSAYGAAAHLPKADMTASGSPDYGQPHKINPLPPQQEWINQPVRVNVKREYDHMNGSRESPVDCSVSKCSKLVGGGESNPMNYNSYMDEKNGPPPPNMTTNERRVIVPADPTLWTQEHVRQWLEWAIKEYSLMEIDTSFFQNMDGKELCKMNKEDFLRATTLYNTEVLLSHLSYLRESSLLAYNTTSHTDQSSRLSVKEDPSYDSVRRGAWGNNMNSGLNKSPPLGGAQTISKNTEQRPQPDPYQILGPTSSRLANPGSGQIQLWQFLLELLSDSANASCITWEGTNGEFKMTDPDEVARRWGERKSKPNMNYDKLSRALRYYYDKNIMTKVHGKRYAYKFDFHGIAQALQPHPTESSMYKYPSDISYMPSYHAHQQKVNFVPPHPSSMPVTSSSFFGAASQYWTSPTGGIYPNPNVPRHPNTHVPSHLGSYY
Procedure, shortened: (§1)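 Binding signal is each hexamer's read frequency for a factor divided by its frequency in the tag-only sample. The factors were GST-fused human transcription factors from yeast, captured on glutathione beads, DNA-barcoded and pooled with that sample. Pools were incubated with 200 nmole of a random double-stranded 16-mer DNA library in Tris/NaCl/DTT/glycerol buffer at room temperature for 30 min, then washed, crosslinked with 0.1% formaldehyde, proximity-ligated with BsaI/T4 ligase (1 h, 37 °C), PCR-amplified and sequenced on an Illumina NextSeq500.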

ELK1 = target: T2, ELK1 (Homo sapiens, UniProt P19419 1-428); conditions: protein: recombinant; tags: N-terminal GST; dsDNA, one strand shown
T2 sequence: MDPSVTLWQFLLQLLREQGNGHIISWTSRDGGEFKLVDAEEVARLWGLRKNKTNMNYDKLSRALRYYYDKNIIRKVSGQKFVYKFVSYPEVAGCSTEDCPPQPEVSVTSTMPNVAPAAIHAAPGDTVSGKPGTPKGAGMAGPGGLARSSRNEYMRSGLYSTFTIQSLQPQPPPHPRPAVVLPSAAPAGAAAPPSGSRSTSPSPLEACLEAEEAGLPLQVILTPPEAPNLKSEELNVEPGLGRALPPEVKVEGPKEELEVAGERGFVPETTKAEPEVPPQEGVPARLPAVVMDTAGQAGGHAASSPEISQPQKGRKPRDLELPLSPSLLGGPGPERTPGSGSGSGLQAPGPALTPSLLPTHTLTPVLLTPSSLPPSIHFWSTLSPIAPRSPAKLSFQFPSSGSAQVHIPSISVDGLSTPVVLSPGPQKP
Procedure, shortened: as §1

GABPA = target: T3, GABPA (Homo sapiens, UniProt Q06546 1-454); conditions: protein: recombinant; tags: N-terminal GST; dsDNA, one strand shown
T3 sequence: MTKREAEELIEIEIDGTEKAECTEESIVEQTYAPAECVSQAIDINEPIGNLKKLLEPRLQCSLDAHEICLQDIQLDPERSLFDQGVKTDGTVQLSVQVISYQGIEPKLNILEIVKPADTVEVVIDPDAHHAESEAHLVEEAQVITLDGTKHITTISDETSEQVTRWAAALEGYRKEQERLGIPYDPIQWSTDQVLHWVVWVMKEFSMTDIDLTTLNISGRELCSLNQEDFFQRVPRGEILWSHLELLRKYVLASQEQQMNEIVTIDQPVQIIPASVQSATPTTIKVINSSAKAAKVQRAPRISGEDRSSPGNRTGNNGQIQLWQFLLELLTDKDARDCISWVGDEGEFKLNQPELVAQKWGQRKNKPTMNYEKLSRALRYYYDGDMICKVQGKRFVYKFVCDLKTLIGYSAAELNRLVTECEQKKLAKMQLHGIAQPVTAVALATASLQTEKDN
Procedure, shortened: as §1

ERG = target: T4, ERG (Homo sapiens, UniProt P11308 1-479); conditions: protein: recombinant; tags: N-terminal GST; dsDNA, one strand shown
T4 sequence: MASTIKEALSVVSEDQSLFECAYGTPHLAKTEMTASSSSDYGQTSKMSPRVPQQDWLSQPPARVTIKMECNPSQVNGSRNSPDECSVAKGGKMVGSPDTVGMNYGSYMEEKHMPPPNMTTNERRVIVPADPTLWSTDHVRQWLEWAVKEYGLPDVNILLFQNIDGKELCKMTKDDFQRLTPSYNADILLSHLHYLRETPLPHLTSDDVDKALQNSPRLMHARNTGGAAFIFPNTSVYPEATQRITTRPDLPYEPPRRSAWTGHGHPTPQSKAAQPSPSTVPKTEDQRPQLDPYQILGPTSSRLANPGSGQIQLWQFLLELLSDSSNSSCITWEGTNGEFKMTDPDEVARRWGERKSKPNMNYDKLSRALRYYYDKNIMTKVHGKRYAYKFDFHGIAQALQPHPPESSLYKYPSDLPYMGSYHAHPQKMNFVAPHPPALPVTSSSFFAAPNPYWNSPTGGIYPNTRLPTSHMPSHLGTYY
Procedure, shortened: as §1

ELF1 = ELF1 (Homo sapiens, UniProt P32519 1-619); conditions: protein: recombinant; tags: N-terminal GST; dsDNA, one strand shown
Procedure, shortened: as §1

EHF = target: T5, EHF (Homo sapiens, UniProt Q9NZC4 1-300); conditions: protein: recombinant; tags: N-terminal GST; dsDNA, one strand shown
T5 sequence: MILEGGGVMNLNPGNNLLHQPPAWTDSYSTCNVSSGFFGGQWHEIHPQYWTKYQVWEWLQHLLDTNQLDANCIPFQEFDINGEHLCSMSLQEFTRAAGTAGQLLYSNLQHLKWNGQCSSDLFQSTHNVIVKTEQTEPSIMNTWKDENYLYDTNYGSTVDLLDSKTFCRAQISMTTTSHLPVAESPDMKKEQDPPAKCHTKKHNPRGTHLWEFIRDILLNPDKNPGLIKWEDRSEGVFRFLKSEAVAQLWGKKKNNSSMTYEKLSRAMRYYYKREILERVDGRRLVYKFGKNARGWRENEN
Procedure, shortened: as §1

SPI1 = SPI1 (Homo sapiens, UniProt P17947 1-270); conditions: protein: recombinant; tags: N-terminal GST; dsDNA, one strand shown
Procedure, shortened: as §1

SPIB = SPIB (Homo sapiens, UniProt Q01892 1-262); conditions: protein: recombinant; tags: N-terminal GST; dsDNA, one strand shown
Procedure, shortened: as §1

ELK3 = target: T6, ELK3 (Homo sapiens, UniProt P41970 1-407); conditions: protein: recombinant; tags: N-terminal GST; dsDNA, one strand shown
T6 sequence: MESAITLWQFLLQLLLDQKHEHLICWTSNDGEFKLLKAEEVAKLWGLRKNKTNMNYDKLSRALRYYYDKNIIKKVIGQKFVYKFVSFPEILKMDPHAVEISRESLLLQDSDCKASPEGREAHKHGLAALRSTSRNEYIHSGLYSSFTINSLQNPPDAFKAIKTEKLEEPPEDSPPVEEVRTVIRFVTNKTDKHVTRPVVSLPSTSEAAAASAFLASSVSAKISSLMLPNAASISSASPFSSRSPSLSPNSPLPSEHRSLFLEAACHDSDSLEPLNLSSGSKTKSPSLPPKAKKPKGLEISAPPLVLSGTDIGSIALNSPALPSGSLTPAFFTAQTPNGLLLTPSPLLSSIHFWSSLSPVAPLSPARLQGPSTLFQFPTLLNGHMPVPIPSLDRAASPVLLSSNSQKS
Procedure, shortened: as §1

FEV = target: T7, FEV (Homo sapiens, UniProt Q99581 1-238); conditions: protein: recombinant; tags: N-terminal GST; dsDNA, one strand shown
T7 sequence: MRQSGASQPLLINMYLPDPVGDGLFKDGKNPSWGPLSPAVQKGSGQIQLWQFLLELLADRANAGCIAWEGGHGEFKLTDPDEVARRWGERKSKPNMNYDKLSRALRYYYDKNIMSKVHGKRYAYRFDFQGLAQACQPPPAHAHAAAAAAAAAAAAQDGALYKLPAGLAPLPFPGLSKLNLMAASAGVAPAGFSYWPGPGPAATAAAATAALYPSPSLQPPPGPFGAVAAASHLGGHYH
Procedure, shortened: as §1

ETV5 = ETV5 (Homo sapiens, UniProt P41161 1-510); conditions: protein: recombinant; tags: N-terminal GST; dsDNA, one strand shown
Procedure, shortened: as §1

HSF1 = HSF1 (Homo sapiens, UniProt Q00613 1-529); conditions: protein: recombinant; tags: N-terminal GST; chain copies: 3; dsDNA, one strand shown
Procedure, shortened: as §1

SPIC = target: T8, SPIC (Homo sapiens, UniProt Q8N5J4 1-248); conditions: protein: recombinant; tags: N-terminal GST; dsDNA, one strand shown
T8 sequence: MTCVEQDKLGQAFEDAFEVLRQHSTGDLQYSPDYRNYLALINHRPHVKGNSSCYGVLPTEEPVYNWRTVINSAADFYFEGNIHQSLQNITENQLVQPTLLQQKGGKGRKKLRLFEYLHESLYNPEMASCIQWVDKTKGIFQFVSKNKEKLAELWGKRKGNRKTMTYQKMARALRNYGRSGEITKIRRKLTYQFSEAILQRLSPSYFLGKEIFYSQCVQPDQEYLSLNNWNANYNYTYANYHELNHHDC
Procedure, shortened: as §1

ELF4 = ELF4 (Homo sapiens, UniProt Q99607 1-663); conditions: protein: recombinant; tags: N-terminal GST; dsDNA, one strand shown
Procedure, shortened: as §1

ELK4 = target: T9, ELK4 (Homo sapiens, UniProt P28324-2 1-405); conditions: protein: recombinant; tags: N-terminal GST; dsDNA, one strand shown
T9 sequence: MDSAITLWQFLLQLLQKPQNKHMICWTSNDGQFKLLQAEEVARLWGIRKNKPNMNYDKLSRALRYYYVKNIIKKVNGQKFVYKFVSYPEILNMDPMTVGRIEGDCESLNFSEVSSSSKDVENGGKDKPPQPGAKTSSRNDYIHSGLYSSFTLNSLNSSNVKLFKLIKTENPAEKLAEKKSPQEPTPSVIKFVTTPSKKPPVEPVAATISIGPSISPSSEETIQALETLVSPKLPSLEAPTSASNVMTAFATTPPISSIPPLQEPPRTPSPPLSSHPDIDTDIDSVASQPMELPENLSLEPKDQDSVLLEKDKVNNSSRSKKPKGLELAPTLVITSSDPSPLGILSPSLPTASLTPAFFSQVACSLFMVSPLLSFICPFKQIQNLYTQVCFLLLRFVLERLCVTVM
Procedure, shortened: as §1

ETV2 = target: T10, ETV2 (Homo sapiens, UniProt O00321 1-342); conditions: protein: recombinant; tags: N-terminal GST; dsDNA, one strand shown
T10 sequence: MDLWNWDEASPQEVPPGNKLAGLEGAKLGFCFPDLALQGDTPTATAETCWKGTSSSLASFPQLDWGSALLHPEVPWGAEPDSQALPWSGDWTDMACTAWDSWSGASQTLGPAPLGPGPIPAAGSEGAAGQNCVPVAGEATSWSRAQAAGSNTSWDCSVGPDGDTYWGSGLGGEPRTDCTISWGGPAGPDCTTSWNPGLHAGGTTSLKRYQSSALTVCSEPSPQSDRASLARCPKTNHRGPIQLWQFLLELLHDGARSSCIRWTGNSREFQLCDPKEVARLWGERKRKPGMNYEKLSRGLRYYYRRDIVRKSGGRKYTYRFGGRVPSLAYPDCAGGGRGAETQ
Procedure, shortened: as §1

ELF3 = target: T11, ELF3 (Homo sapiens, UniProt P78545 1-371); conditions: protein: recombinant; tags: N-terminal GST; dsDNA, one strand shown
T11 sequence: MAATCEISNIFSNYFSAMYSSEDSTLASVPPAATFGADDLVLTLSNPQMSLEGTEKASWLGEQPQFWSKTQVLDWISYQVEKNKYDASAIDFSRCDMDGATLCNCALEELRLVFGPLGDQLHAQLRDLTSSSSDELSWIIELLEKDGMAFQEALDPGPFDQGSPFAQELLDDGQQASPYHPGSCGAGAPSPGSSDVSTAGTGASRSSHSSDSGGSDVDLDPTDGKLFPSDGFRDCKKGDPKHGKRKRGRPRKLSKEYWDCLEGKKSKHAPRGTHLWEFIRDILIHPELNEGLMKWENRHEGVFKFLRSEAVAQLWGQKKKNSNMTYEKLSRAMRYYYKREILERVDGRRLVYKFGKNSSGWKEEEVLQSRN
Procedure, shortened: as §1

CRX = CRX (Homo sapiens, UniProt O43186 1-299); conditions: protein: recombinant; tags: N-terminal GST; dsDNA, one strand shown
Procedure, shortened: as §1

ETV1 = ETV1 (Homo sapiens, UniProt P50549 1-477); conditions: protein: recombinant; tags: N-terminal GST; dsDNA, one strand shown
Procedure, shortened: as §1

Sequence of ETV5 (P41161 whole entry): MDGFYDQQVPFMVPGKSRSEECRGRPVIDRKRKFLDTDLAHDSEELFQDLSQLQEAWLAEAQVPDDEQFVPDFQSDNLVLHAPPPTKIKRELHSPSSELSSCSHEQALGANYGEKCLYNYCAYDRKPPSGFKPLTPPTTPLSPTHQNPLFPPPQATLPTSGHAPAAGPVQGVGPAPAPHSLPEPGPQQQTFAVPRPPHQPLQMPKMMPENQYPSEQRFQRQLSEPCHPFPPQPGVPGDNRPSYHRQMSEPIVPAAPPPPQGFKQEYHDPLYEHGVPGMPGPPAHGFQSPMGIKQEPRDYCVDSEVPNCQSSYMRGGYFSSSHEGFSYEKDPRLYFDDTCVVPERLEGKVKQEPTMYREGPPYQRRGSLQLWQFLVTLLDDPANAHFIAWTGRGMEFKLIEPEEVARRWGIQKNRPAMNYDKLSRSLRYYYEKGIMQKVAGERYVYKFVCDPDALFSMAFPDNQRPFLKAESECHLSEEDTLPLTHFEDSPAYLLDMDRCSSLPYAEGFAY
Sequence of SPIB (Q01892 whole entry): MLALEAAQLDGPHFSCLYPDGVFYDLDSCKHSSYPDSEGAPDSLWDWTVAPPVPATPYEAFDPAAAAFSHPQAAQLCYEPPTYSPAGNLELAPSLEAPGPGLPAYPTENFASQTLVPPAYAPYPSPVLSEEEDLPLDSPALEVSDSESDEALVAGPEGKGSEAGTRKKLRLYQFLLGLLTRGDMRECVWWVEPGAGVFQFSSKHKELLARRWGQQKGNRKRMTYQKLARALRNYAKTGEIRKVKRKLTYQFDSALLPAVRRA
Sequence of ELF1 (P32519 whole entry): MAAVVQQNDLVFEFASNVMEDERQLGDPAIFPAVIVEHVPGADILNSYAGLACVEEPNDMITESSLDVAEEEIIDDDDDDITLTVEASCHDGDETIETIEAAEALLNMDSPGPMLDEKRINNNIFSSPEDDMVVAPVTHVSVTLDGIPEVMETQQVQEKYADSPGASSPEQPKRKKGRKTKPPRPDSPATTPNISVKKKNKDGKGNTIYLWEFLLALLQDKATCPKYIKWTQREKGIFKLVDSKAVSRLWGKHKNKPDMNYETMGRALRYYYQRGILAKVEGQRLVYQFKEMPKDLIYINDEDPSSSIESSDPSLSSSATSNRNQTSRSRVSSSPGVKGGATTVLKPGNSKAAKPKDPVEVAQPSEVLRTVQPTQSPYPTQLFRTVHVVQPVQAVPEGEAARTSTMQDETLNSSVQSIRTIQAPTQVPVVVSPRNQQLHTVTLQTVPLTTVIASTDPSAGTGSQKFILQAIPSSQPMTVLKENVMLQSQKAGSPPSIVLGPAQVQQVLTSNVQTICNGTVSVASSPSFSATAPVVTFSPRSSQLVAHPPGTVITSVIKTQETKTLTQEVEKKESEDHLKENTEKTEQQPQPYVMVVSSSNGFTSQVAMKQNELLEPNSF
Sequence of HSF1 (Q00613 whole entry): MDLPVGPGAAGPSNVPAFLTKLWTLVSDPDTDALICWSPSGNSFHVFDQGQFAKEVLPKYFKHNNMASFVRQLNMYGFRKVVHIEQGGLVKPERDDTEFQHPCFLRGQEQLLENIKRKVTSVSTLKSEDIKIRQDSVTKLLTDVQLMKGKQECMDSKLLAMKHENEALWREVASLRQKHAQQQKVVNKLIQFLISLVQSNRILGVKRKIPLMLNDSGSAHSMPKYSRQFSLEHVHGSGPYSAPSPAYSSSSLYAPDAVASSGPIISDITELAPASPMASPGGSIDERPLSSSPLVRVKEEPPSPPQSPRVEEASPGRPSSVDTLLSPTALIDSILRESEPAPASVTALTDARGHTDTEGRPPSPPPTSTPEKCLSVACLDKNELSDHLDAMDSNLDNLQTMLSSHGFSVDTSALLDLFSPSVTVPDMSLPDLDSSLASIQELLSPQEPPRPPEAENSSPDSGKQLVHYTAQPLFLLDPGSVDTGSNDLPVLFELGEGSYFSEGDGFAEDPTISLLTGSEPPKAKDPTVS
Sequence of ETV1 (P50549 whole entry): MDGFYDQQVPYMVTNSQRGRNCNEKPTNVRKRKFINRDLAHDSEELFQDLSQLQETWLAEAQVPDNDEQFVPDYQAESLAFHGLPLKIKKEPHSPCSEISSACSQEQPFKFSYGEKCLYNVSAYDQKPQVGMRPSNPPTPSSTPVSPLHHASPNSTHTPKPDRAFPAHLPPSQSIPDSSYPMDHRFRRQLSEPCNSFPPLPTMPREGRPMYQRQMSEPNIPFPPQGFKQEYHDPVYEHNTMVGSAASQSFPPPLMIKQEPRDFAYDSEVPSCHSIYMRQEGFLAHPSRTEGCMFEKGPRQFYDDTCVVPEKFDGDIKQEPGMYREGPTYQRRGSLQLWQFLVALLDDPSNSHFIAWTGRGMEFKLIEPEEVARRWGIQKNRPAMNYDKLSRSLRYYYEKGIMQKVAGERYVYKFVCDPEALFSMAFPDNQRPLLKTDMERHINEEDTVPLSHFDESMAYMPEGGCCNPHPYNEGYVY
Sequence of ELF4 (Q99607 whole entry): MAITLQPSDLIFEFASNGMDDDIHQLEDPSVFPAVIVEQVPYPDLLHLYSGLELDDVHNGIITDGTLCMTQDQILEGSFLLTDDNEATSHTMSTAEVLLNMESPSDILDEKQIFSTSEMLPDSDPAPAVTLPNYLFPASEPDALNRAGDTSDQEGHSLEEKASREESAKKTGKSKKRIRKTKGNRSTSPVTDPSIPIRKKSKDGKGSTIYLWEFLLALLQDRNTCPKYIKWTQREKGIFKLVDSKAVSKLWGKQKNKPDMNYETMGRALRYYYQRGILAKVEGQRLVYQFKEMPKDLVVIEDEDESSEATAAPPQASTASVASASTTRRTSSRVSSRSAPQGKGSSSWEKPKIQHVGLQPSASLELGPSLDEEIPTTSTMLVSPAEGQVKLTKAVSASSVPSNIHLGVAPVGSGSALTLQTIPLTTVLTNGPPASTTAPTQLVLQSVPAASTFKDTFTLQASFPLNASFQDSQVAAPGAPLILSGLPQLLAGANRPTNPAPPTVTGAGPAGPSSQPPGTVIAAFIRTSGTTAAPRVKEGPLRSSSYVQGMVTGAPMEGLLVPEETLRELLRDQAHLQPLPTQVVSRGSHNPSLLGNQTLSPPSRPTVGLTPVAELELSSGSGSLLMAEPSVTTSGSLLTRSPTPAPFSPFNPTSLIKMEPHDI
Sequence of CRX (O43186 whole entry): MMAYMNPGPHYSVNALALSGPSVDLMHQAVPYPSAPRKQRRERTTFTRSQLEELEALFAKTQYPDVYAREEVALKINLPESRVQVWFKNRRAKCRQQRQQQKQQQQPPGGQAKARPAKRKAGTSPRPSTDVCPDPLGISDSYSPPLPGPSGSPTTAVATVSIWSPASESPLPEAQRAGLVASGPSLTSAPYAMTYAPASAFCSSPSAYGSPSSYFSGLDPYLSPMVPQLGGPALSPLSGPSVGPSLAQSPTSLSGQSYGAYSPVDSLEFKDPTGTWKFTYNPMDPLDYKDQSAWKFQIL

TAAACA
binding signal (FLI1): 1.19 fold enrichment (6-mer frequency, TF over GST control)
binding signal (ELK1): 1.2 fold enrichment (6-mer frequency, TF over GST control)
binding signal (GABPA): 1.19 fold enrichment (6-mer frequency, TF over GST control)
binding signal (ERG): 1.21 fold enrichment (6-mer frequency, TF over GST control)
binding signal (ELF1): 1.22 fold enrichment (6-mer frequency, TF over GST control)
binding signal (EHF): 1.2 fold enrichment (6-mer frequency, TF over GST control)
binding signal (SPI1): 1.21 fold enrichment (6-mer frequency, TF over GST control)
binding signal (SPIB): 1.16 fold enrichment (6-mer frequency, TF over GST control)
binding signal (ELK3): 1.23 fold enrichment (6-mer frequency, TF over GST control)
binding signal (FEV): 1.18 fold enrichment (6-mer frequency, TF over GST control)
binding signal (ETV5): 1.24 fold enrichment (6-mer frequency, TF over GST control)
binding signal (HSF1): 1.29 fold enrichment (6-mer frequency, TF over GST control)
binding signal (SPIC): 1.29 fold enrichment (6-mer frequency, TF over GST control)
binding signal (ELF4): 1.26 fold enrichment (6-mer frequency, TF over GST control)
binding signal (ELK4): 1.37 fold enrichment (6-mer frequency, TF over GST control)
binding signal (ETV2): 1.22 fold enrichment (6-mer frequency, TF over GST control)
binding signal (ELF3): 1.28 fold enrichment (6-mer frequency, TF over GST control)
binding signal (CRX): 1.53 fold enrichment (6-mer frequency, TF over GST control)
binding signal (ETV1): 1.2 fold enrichment (6-mer frequency, TF over GST control)
